Experimental findings from PubChem BioAssay (NCATS) are described below.

Records with an inconclusive call do not appear. Unmarked numbers belong to inactive results. The source made the active and inactive calls. Calls follow the shape of the dose curve; as a rule, active = well fitted inhibition curve with a large enough effect; inconclusive = small, poorly fitted or top-dose-only effect; inactive = flat fitted curve, though single readings scatter.

Assay [1] in a line: qHTS profiling for inhibitors of Plasmodium falciparum proliferation (AID 504749).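 As to activity, negative = inhibition: 0% = DMSO vehicle and full inhibition = artemisinin control.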 As to all read-outs here: nearly all actives have a fitted effect of over 60% in size. To be noted: P. falciparum in erythrocytes, SYBR Green DNA, 72 h; for activity, negative = inhibition: at 28.7 µM (top of the series). In a few lines:
(§1)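 Quantitative HTS: compounds pinned into medium, infected erythrocytes added (0.3% parasitemia, 2.5% hematocrit), 72 h culture at 37 C under 5% CO2. Saponin/Triton lysis with SYBR Green I, overnight RT, then fluorescence read.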
In general terms: qHTS replaces the single test concentration by a dilution series.

The test system of a further assay is 3D7. Described as above. Particulars: P. falciparum in erythrocytes, SYBR Green DNA, 72 h; series mostly up to 28.7 µM. In a few lines:
as §1

The subject of the next assay is 7G8. Described as above. Particulars: P. falciparum in erythrocytes, SYBR Green DNA, 72 h; series mostly up to 28.7 µM. In a few lines:
as §1

A further assay deals with AA1029. Described as above. Particulars: P. falciparum in erythrocytes, SYBR Green DNA, 72 h; series mostly up to 28.7 µM. The method, boiled down:
as §1

The test system of a further assay is AS120. Described as above. Particulars: P. falciparum in erythrocytes, SYBR Green DNA, 72 h; series mostly up to 28.7 µM. The method, boiled down: as §1
Another assay deals with ATS189. Described as above. To be noted: P. falciparum in erythrocytes, SYBR Green DNA, 72 h; series mostly up to 28.7 µM. The method, boiled down:
as §1

The subject of another assay is ATS95. The description is as above. Particulars: P. falciparum in erythrocytes, SYBR Green DNA, 72 h; series mostly up to 28.7 µM. The method, boiled down: as §1
The next assay deals with C2A. The assay is described as above. To be noted: P. falciparum in erythrocytes, SYBR Green DNA, 72 h; series mostly up to 28.7 µM. In a few lines: as §1
A further assay relates to CP185. The assay is described as above. To be noted: P. falciparum in erythrocytes, SYBR Green DNA, 72 h; series mostly up to 28.7 µM. The method, boiled down:
as §1

A further assay has as its system CP191. Described as above. Particulars: P. falciparum in erythrocytes, SYBR Green DNA, 72 h; series mostly up to 28.7 µM. The method, boiled down:
as §1

A further assay concerns CP192. Described as above. Particulars: P. falciparum in erythrocytes, SYBR Green DNA, 72 h; series mostly up to 28.7 µM. In a few lines:
as §1

A further assay deals with CP194. The assay is described as above. Particulars: P. falciparum in erythrocytes, SYBR Green DNA, 72 h; series mostly up to 28.7 µM. In a few lines: as §1
A further assay relates to CP201. Described as above. Particulars: P. falciparum in erythrocytes, SYBR Green DNA, 72 h; series mostly up to 28.7 µM. The method, boiled down:
as §1

A further assay has as its system CP203. The description is as above. Particulars: P. falciparum in erythrocytes, SYBR Green DNA, 72 h; series mostly up to 28.7 µM. In a few lines:
as §1

In another assay the test system is CP211. Described as above. To be noted: P. falciparum in erythrocytes, SYBR Green DNA, 72 h; series mostly up to 28.7 µM. The method, boiled down: as §1
The next assay has as its system CP215. The assay is described as above. Particulars: P. falciparum in erythrocytes, SYBR Green DNA, 72 h; series mostly up to 28.7 µM. In a few lines:
as §1

The test system of another assay is CP217. The description is as above. Particulars: P. falciparum in erythrocytes, SYBR Green DNA, 72 h; series mostly up to 28.7 µM. In a few lines:
as §1

For the next assay, the system named is CP237. Described as above. Particulars: P. falciparum in erythrocytes, SYBR Green DNA, 72 h; series mostly up to 28.7 µM. In a few lines:
as §1

The test system of the next assay is CP238. The description is as above. Particulars: P. falciparum in erythrocytes, SYBR Green DNA, 72 h; series mostly up to 28.7 µM. In a few lines:
as §1
Potency is read from the fitted curve at half-maximal effect.

With `Cc1ccc(C)c(OCCCC(C)(C)C(=O)O)c1`, the activity, negative = inhibition was 19.7% in assay [1] (parasite line A) and 9.1% in assay [1] (parasite line B). In addition, the Potency result with 3D7, in the assay on 7G8, in the assay with AA1029, in the assay on AS120, in the assay with ATS189 and in the assay on ATS95 was “inactive” each time. In addition, the Potency result in the assay on C2A, in the assay on CP185, with CP191, in the assay on CP192, in the assay with CP194 and with CP201 was “inactive” each time. For the same molecule, the Potency result in the assay on CP203, with CP211, in the assay on CP215, with CP217, in the assay on CP237 and with CP238 was “inactive” throughout.
Take `Clc1ccc(C(Cn2ccnc2)OCc2ccsc2Cl)c(Cl)c1` (stereo not drawn): the Potency in assay [1] (parasite line A) was 2.82 µM (active); in [1] (parasite line B) it was 2.82 µM (active); in the assay on 3D7, 2.51 µM (active); with 7G8, 0.447 µM (active); in the assay with AA1029, 7.94 µM (active); with AS120, 1.12 µM (active). Further, the Potency in the assay with ATS189 was 6.31 µM (active); in the assay with ATS95, 7.08 µM (active); with CP185, 7.94 µM (active); with CP191, 7.08 µM (active); in the assay on CP192 it was 16.9 µM (active); in the assay with CP194, 8.49 µM (active). The Potency in the assay with CP203 is 4.78 µM (active); with CP211, 13.5 µM (active); in the assay on CP215 it was 6.01 µM (active); in the assay with CP217 it was 5.01 µM (active); in the assay with CP237, 3.98 µM (active); in the assay with CP238 it was 10 µM (active).
In the case of `CCC[C@@H]1C[C@@H](C(=O)N[C@@H]([C@H]2O[C@H](SC)[C@H](O)[C@@H](O)[C@H]2O)[C@@H](C)O)N(C)C1`, in the assay on ATS189, the Potency result was “inactive”. The Potency with CP215 was 2.69 µM (active).
On to `C[C@]12CCC(=O)C=C1CC[C@@H]1[C@H]2[C@@H](O)C[C@@]2(C)[C@H]1CC[C@]2(O)C(=O)CO`, for which the results for the activity, negative = inhibition in assay [1] (parasite line A) and in [1] (parasite line B) were 9.9% and 19.1%, respectively. Besides, the Potency result in the assay on 3D7, in the assay on 7G8, with AA1029, in the assay with AS120, with ATS189 and in the assay with ATS95 was “inactive” each time. Also, the Potency result with C2A, with CP185, in the assay with CP191, in the assay with CP192, with CP194 and with CP201 was “inactive” throughout. The Potency entry with CP203, in the assay on CP211, with CP215, in the assay on CP217, in the assay with CP237 and in the assay on CP238 was “inactive” throughout.
For the molecule `CNC[C@H](O)c1ccc(O)c(O)c1`, the activity, negative = inhibition in assay [1] (parasite line A) is -8.23%; in [1] (parasite line B), 3.15%. Further, the Potency result with 7G8, in the assay on AA1029, in the assay on AS120, with ATS189, with ATS95 and in the assay with C2A was “inactive” each time. Besides, the Potency entry in the assay with CP185, with CP191, in the assay with CP192, in the assay on CP194, in the assay with CP201 and in the assay on CP203 was “inactive” in each case. Also, the Potency entry in the assay with CP211, in the assay on CP217, in the assay with CP237 and in the assay with CP238 was “inactive” each time.
For `CN(c1nccc(=O)[nH]1)C1CCN(c2nc3ccccc3n2Cc2ccc(F)cc2)CC1`, the activity, negative = inhibition in assay [1] (parasite line A) is -22.1%; in assay [1] (parasite line B), -10.5%. For the same molecule, the Potency entry with 3D7, in the assay on ATS189, in the assay on C2A, with CP185, in the assay with CP191 and in the assay on CP192 was “inactive” in each case. Also, the Potency entry in the assay on CP201, in the assay with CP237 and in the assay on CP238 was “inactive” each time. The Potency in the assay with 7G8 was 11.2 µM (active).
Turning to `CCCc1cc(=O)[nH]c(=S)[nH]1`, the activity, negative = inhibition in assay [1] (parasite line A) is 3.45%; in assay [1] (parasite line B) it was 5.92%. Besides, the Potency entry in the assay with 3D7, in the assay with 7G8, in the assay on AA1029, in the assay with AS120, in the assay with ATS189 and in the assay with ATS95 was “inactive” each time. Moreover, the Potency entry in the assay on C2A, in the assay with CP185, in the assay with CP191, in the assay on CP192, with CP194 and in the assay with CP201 was “inactive” each time. Further, the Potency result in the assay on CP203, in the assay on CP211, with CP215, with CP217, with CP237 and in the assay on CP238 was “inactive” in each case.
With `Cc1c(C(=O)NN2CCCCC2)nn(-c2ccc(Cl)cc2Cl)c1-c1ccc(Cl)cc1`, the Potency in assay [1] (parasite line B) was 11.2 µM (active); with 7G8 it was 12.6 µM (active); in the assay on AS120, 12.6 µM (active); in the assay on CP191 it was 11.2 µM (active); with CP194, 16.9 µM (active); with CP203, 13.5 µM (active). The Potency in the assay on CP215 is 13.5 µM (active); with CP217, 11.2 µM (active); in the assay with CP237, 12.6 µM (active).
As for `CCc1nc(N)nc(N)c1-c1ccc(Cl)cc1`, the Potency is 0.0501 µM (active) in assay [1] (parasite line A), 3.16 µM (active) in [1] (parasite line B), 0.0794 µM (active) in the assay on 3D7 and 10 µM (active) in the assay with 7G8. The Potency result in the assay with AA1029, in the assay on ATS189, with ATS95, in the assay with C2A, with CP185 and in the assay on CP192 was “inactive” throughout. For the same molecule, the Potency result in the assay on CP194, in the assay on CP201, in the assay on CP203 and with CP238 was “inactive” in each case.
Turning to `Cc1nc(Nc2ncc(C(=O)Nc3c(C)cccc3Cl)s2)cc(N2CCN(CCO)CC2)n1`, the activity, negative = inhibition in [1] (parasite line B) is -17.2%. The Potency is 5.62 µM (active) with 7G8 and 12.6 µM (active) in the assay on AS120. Also, the Potency result with CP192, in the assay with CP201 and in the assay on CP238 was “inactive” each time.
For `CCC(C)(Oc1ccc(C2(c3ccc(OC(C)(CC)C(=O)O)cc3)CCCCC2)cc1)C(=O)O` (stereo not drawn), the activity, negative = inhibition was 2.31% in assay [1] (parasite line A) and -9.49% in assay [1] (parasite line B). Besides, the Potency result in the assay with 3D7, in the assay on 7G8, with AA1029, with AS120, in the assay on ATS189 and in the assay on ATS95 was “inactive” in each case. The Potency result in the assay with C2A, with CP185, with CP191, in the assay with CP194, in the assay with CP201 and in the assay on CP203 was “inactive” in each case. The Potency entry with CP211, in the assay with CP215, with CP217, in the assay with CP237 and with CP238 was “inactive” throughout.
Turning to `CCN(CC)CCOc1ccc(Cc2ccccc2)cc1`, the activity, negative = inhibition was 8.39% in [1] (parasite line A) and 6.88% in [1] (parasite line B). Besides, the Potency result in the assay on 3D7, with AA1029, in the assay on AS120, with ATS189, with ATS95 and in the assay on C2A was “inactive” in each case. In addition, the Potency result in the assay with CP185, in the assay on CP191, with CP192, with CP194, in the assay with CP201 and in the assay with CP203 was “inactive” in each case. Further, the Potency entry with CP211, in the assay with CP215, with CP217, in the assay with CP237 and in the assay with CP238 was “inactive” throughout. For the same molecule, the Potency in the assay on 7G8 is 12.6 µM (active).
For the molecule `O=C(NC(Cc1cc(=O)[nH]c2ccccc12)C(=O)O)c1ccc(Cl)cc1` (stereo not drawn), the activity, negative = inhibition in assay [1] (parasite line A) was 1.94%; in assay [1] (parasite line B), -14.9%. The Potency entry in the assay with 3D7, in the assay with 7G8, in the assay on AA1029, with AS120, in the assay on ATS189 and with ATS95 was “inactive” throughout. For the same molecule, the Potency result with C2A, in the assay on CP185, in the assay with CP191, in the assay with CP192, with CP194 and with CP201 was “inactive” throughout. Further, the Potency entry in the assay on CP203, in the assay on CP211, with CP215, in the assay on CP217, in the assay with CP237 and in the assay with CP238 was “inactive” in each case.
